From PubChem BioAssay
Activity calls are given as the source filed them.

Legend:
[1] = optical density shifts of acrAB sulA E. coli – strain DRC41, OD650, 48 h, E. coli filamentation inducer project, primary screen (AID 1152); settings: higher = more signal, called active from +8 up or from −8 down;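 further: E. coli MC1000 strain DRC41 lacking acrAB efflux pump and sulA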
[2] = probe aLefty1 binding on compound microarray – biochemical, small-molecule microarray, 635/667 nm fluorescence, primary screen (AID 1153); settings: higher = more signal;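 further: score merges spot fluorescence with signal-to-noise ratio from the scanned slide images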
[3] = plasmodial surface anion channel blockers, osmotic lysis – cell-based, P. falciparum Indochina, OD700, 1 h, primary screen (AID 1154); settings: P. falciparum Indochina infected RBC osmotic lysis, higher = more signal, called active from +8 up or from −8 down
[4] = plasmodial surface anion channel blockers, osmotic lysis – cell-based, P. falciparum Indochina, OD700, 2 h, primary screen (AID 1155);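 further: lysis reports solute entry through the parasite surface anion channel PSAC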; settings: P. falciparum Indochina infected erythrocytes, higher = more signal, called active from +8 up or from −8 down
[5] = changes in parasitized red cell lysis, either direction – P. falciparum Indochina, OD700, 3 h, PSAC antagonist project, primary screen (AID 1156); settings: P. falciparum-infected erythrocytes, osmotic lysis, higher = more signal, called active from +8 up or from −8 down
[6] = plasmodial surface anion channel blockers, osmotic lysis – cell-based, P. falciparum Indochina, OD700, 18 h, primary screen (AID 1157); settings: P. falciparum Indochina infected erythrocytes, osmotic lysis OD700, 18 h; higher = more signal, called active from +8 up or from −8 down
[7] = S6 kinase pathway phospho-S6 level changes – cell-based, A549, cytoblot, luminescence, serum-stimulated, primary screen (AID 1158); settings: 5 h, higher = more signal;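 further: serum-stimulated A549 lung adenocarcinoma cells; signal is phosphorylated S6 detected by cytoblot immunostaining with HRP secondary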
[8] = biological target: NADPH oxidase 2 (Homo sapiens) (UniProt P04839); experiment: compounds shifting NOX2 Amplex Red fluorescence – cell-based, HEK293-NOX2, PMA-stimulated, NOX inhibitor project, primary screen (AID 1159); settings: 45 min, higher = more signal, called active from +8 up or from −8 down; further: test concentration not given here
Chain of NADPH oxidase 2 (Homo sapiens) (P04839 whole entry, looked up): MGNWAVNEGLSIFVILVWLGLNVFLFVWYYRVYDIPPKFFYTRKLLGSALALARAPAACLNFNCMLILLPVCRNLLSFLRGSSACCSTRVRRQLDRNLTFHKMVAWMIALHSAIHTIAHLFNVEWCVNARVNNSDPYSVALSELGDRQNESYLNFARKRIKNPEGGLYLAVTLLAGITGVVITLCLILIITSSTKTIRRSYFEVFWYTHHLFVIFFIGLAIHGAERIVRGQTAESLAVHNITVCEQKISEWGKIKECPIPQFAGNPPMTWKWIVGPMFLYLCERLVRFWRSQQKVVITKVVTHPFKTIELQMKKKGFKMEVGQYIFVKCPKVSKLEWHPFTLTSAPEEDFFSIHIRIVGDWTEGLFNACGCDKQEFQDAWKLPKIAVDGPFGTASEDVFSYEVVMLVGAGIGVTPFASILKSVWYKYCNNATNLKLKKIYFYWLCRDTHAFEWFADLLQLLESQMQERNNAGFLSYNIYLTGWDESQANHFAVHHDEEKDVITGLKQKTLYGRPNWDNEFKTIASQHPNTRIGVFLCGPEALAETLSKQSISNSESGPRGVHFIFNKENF

[9] = biological target: NADPH oxidase 4 (Homo sapiens) (UniProt Q9NPH5); experiment: compounds shifting NOX4 Amplex Red fluorescence – cell-based, HEK293-NOX4, tetracycline-induced, NOX inhibitor project, primary screen (AID 1160); settings: HEK293-NOX4, Amplex Red H2O2 fluorescence, 45 min; higher = more signal, called active from +8 up or from −8 down
Chain of NADPH oxidase 4 (Homo sapiens) (Q9NPH5 whole entry, looked up): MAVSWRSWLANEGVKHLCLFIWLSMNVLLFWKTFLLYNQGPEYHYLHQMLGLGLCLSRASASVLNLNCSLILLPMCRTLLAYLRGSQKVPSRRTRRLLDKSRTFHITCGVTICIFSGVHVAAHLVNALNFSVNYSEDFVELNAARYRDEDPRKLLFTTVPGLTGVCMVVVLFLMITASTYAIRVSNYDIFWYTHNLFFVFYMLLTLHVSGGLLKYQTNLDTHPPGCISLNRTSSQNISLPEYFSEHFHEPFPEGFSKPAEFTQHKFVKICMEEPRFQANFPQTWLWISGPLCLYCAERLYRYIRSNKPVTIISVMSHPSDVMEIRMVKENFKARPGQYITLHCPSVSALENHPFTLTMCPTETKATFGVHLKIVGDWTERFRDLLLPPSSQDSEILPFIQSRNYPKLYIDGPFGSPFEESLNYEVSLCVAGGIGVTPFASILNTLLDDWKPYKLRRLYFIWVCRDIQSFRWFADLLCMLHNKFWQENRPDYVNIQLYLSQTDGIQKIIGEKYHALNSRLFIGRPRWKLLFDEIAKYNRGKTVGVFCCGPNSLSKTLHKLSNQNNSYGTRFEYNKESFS

[10] = biological target: NADPH oxidase 5 (Homo sapiens) (UniProt Q96PH1); experiment: compounds shifting NOX5 Amplex Red fluorescence – cell-based, HEK293-NOX5, NOX inhibitor project, primary screen (AID 1161); settings: HEK293-NOX5, ionomycin, 45 min, higher = more signal
Chain of NADPH oxidase 5 (Homo sapiens) (Q96PH1 whole entry, looked up): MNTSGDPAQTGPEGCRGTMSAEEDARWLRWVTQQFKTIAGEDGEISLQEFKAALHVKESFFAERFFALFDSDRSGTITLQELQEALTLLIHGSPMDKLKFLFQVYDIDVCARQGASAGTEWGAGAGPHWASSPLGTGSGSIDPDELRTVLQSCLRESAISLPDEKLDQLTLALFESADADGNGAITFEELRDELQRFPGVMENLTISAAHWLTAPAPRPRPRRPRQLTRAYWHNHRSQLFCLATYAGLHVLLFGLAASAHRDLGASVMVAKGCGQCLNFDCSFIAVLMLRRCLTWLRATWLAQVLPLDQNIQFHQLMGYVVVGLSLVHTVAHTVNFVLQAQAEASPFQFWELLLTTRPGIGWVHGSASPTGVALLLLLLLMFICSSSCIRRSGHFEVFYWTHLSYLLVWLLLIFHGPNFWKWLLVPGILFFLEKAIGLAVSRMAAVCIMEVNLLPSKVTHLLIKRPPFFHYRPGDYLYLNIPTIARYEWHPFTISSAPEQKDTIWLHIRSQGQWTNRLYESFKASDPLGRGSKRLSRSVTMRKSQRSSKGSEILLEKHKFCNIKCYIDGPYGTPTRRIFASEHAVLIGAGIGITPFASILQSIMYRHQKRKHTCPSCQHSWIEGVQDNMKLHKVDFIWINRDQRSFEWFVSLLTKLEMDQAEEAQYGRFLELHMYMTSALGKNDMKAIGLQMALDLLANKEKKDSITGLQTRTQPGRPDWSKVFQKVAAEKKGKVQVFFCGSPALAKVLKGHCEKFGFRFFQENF

[11] = compound effects on lung adenocarcinoma cell viability – A549, calcein-AM fluorescence, 48 h, basal, profiling panel (AID 1162); settings: higher = more signal; further: test concentration not given here
[12] = compound effects on differentiated 3T3-L1 adipocyte viability – cell-based, 3T3-L1 adipocytes, calcein-AM fluorescence, 48 h, basal, profiling panel (AID 1163); settings: 3T3-L1 adipocytes viability, higher = more signal; further: test concentration not given here
[13] = compound effects on hepatocellular carcinoma cell viability – HepG2, calcein-AM fluorescence, 48 h, basal, profiling panel (AID 1164); settings: higher = more signal; further: test concentration not given here
[14] = compound effects on multiple myeloma cell viability – MM1S, calcein-AM fluorescence, 48 h, basal, profiling panel (AID 1165); settings: higher = more signal;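 further: viability of MM1S multiple myeloma cells under basal unstimulated conditions; test concentration not given here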
[15] = calcein-AM signal in unstimulated myeloma cells – cell-based, calcein-AM fluorescence, 48 h, PK04 Diversity Set, profiling panel (AID 1166); settings: RPMI8226 myeloma viability, higher = more signal;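 further: cells grown under basal conditions without added stimulus; test concentration not given here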
[16] = JC-1 mitochondrial signal, unstimulated HepG2 cells – cell-based, JC-1 fluorescence, 24 h, 100 nL compound, profiling panel (AID 1167); settings: HepG2 mitochondrial potential, higher = more signal; further: test concentration not given here
[17] = JC-1 mitochondrial signal, unstimulated adipocytes – cell-based, JC-1 fluorescence, 3T3-L1 adipocytes, 24 h, 100 nL compound, profiling panel (AID 1168); settings: JC-1 mitochondrial fluorescence, higher = more signal, called active from +8 up or from −8 down; further: test concentration not given here
[18] = JC-1 mitochondrial signal, unstimulated myeloma cells – cell-based, JC-1 fluorescence, RPMI8226, 24 h, 100 nL compound, profiling panel (AID 1169); settings: JC-1 mitochondrial potential fluorescence, higher = more signal; further: test concentration not given here
[19] = JC-1 mitochondrial signal, unstimulated MM1S myeloma – cell-based, JC-1 fluorescence, 24 h, 100 nL compound, profiling panel (AID 1170); settings: MM1S mitochondrial potential, higher = more signal; further: test concentration not given here
[20] = resazurin metabolic signal in A549 cells – cell-based, resazurin fluorescence, 24 h, PK04 Diversity Set, profiling panel (AID 1171); settings: A549 viability, higher = more signal, called active from +8 up or from −8 down; further: test concentration not given here

SMILES	z-score [1]	composite z-score [2]	z-score [3]	z-score [4]	z-score [5]	z-score [6]	z-score [7]	z-score [8]	z-score [9]	z-score [10]	z-score [11]	z-score [12]	z-score [13]	z-score [14]	z-score [15]	z-score [16]	z-score [17]	z-score [18]	z-score [19]	z-score [20]
CC(C)NC(=O)[C@@]1(c2ccc([N+](=O)[O-])cc2)CC(=O)N(C2CCCCC2)[C@@H]1c1ccc(CO)cc1I	1.36 (inactive)	0.533	15.8 (active)	2.08 (inactive)	1.07 (inactive)	0.966 (inactive)	-0.0892	0.824 (inactive)	-1.57 (inactive)	1.45	1.92	1	0.243	-2.24	-2.58	1.29	0.484 (inactive)	-0.169	0.521	0.465 (inactive)
CCOC(=O)C[C@H]1[C@H](OC(=O)c2cc3ccccc3oc2=O)[C@@H](NC(=O)c2ccccc2)c2cc(OCCCO)ccc2N1C(=O)c1ccc2ccccc2n1	0.0582 (inactive)	-0.0969	10.4 (active)	1.33 (inactive)	1.17 (inactive)	0.599 (inactive)	-0.253	0.543 (inactive)	0.43 (inactive)	1.44	0.282	0.785	-0.112	-0.0357	-1.08	-0.314	0.122 (inactive)	-0.311	-0.0496	-0.886 (inactive)
COc1cc(Br)cc(C(O)C2C=CC3C(=O)N(C)C(=O)C3N2N2CCCCC2)c1OC (stereo not given)	-1.8 (inactive)	0.152	0.712 (inactive)	1.27 (inactive)	0.126 (inactive)	1.17 (inactive)	-1.45	0.524 (inactive)	-3.5 (inactive)	-0.637	-1.12	-0.456	-0.315	-1.68	-0.18	-1.05	-0.535 (inactive)	0.672	-0.129	-0.318 (inactive)
CCCCN1CC=CC23O[C@@H]4C=CCCOC(=O)C4[C@H]2C(=O)N(CCCCCCO)[C@@H]3C1=O (stereo not given in full)	-0.288 (inactive)	-0.147	0.371 (inactive)	0.491 (inactive)	0.711 (inactive)	0.258 (inactive)	-0.493	1.24 (inactive)	-0.13 (inactive)	1.85	0.384	-0.585	0.441	1.51	-0.363	0.493	0.271 (inactive)	-0.109	-0.399	-0.176 (inactive)
CCC[C@@H]1C[C@@]1(CCC)[C@@H](NS(=O)(=O)c1cccc2cccnc12)c1ccc(Cl)cc1	-1.61 (inactive)	0.617	0.0126 (inactive)	0.765 (inactive)	-1.01 (inactive)	1.01 (inactive)	0.883	-0.357 (inactive)	-0.382 (inactive)	0.127	1.54	-1.13	0.112	0.0781	-0.99	3.46	0.112 (inactive)	0.137	-0.855	-0.132 (inactive)
CC(C)OC(=O)C=C1C[C@@H](c2ccccn2)O[C@@H](c2ccccn2)O1	-0.167 (inactive)	-0.0559	5.54 (inactive)	1.2 (inactive)	-0.277 (inactive)	0.562 (inactive)	-0.0693	-0.223 (inactive)	-0.461 (inactive)	-0.405	-0.564	-0.631	-0.217	0.667	-1.14	-0.894	-0.341 (inactive)	0.65	-0.816	0.118 (inactive)
CC1CC/C=C\[C@H]2OC34C=CCN(C(C)(C)C)C(=O)[C@H]3N(C(C)CO)C(=O)[C@@H]4C2C(=O)O1 (stereo not given in full)	-0.265 (inactive)	-0.0984	1.42 (inactive)	0.576 (inactive)	0.545 (inactive)	0.355 (inactive)	0.021	0.499 (inactive)	-0.812 (inactive)	1.65	0.593	-0.691	0.292	0.771	-0.192	-0.0168	-0.43 (inactive)	-0.164	-0.726	-0.388 (inactive)
O=C1OCCC/C=C\[C@H]2OC34C=CCN(Cc5ccccc5)C(=O)[C@H]3N(CCCO)C(=O)[C@@H]4C12 (stereo not given in full)	0.616 (inactive)	0.042	1.21 (inactive)	0.486 (inactive)	-0.0156 (inactive)	0.211 (inactive)	-0.506	1.76 (inactive)	-1.71 (inactive)	2.38	-0.0592	-0.0687	0.556	1.58	0.438	0.315	0.478 (inactive)	0.0319	1.44	0.0483 (inactive)
C=CCC(OC(C)=O)[C@@H]1[C@@H](N(Cc2ccc(-c3ccccc3)cc2)C(=O)Cc2ccc(OC)cc2)c2cc(OCCCO)ccc2N1C(=O)Cc1ccc2ccccc2c1 (stereo not given in full)	-0.59 (inactive)	-0.0654	0.747 (inactive)	0.314 (inactive)	0.198 (inactive)	0.186 (inactive)	-0.185	0.304 (inactive)	1.09 (inactive)	1.35	0.247	0.358	0.71	-0.391	-0.252	1.25	-1.73 (inactive)	0.158	0.338	-0.599 (inactive)
C=C(CCCC)/C(=C/C[C@H](OC(=O)c1ccncc1)c1ccccc1OCCO)c1cnc2ccccc2c1	-0.244 (inactive)	0.11	23.7 (active)	4.64 (inactive)	1.08 (inactive)	1.02 (inactive)	0.0376	-1.22 (inactive)	-0.281 (inactive)	-1.45	0.0262	0.091	0.0722	-3.3	-2.97	0.943	-0.424 (inactive)	-0.716	-0.705	0.89 (inactive)
C=CC1(C(=O)OC)CC=C(C(=O)OC)CC1 (stereo not given)	0.2 (inactive)	0.0262	0.655 (inactive)	-0.87 (inactive)	-1.3 (inactive)	-1.96 (inactive)	0.674	0.379 (inactive)	-0.389 (inactive)	-0.0703	0.211	0.0237	-0.287	0.835	-0.0765	1.27	0.562 (inactive)	-0.093	-1.42	0.45 (inactive)
CCCC[C@@H]1C[C@H]1[C@@H](NC(=O)C(C)(C)C)c1ccc(C(F)(F)F)cc1	-2.06 (inactive)	0.718	5.74 (inactive)	0.367 (inactive)	1.01 (inactive)	-1.37 (inactive)	2.6	-4.58 (inactive)	-4.44 (inactive)	-5.62	-1.63	0.434	-1.6	-2.43	-3.05	-0.754	-1.64 (inactive)	-0.204	-1.8	0.419 (inactive)
Cc1ccc(S[C@]2(C(=O)NCCCN(C)C)CC(=O)N(Cc3cc(C(F)(F)F)cc(C(F)(F)F)c3)[C@@H]2c2ccc(CO)cc2I)cc1	0.272 (inactive)	1.37	3.48 (inactive)	1.12 (inactive)	-1.36 (inactive)	0.303 (inactive)	-0.232	1.28 (inactive)	-1.25 (inactive)	2.43	0.0371	-0.787	0.241	-2.19	-2	-0.547	0.669 (inactive)	-0.442	-2.03	-0.335 (inactive)
COC(=O)[C@@]1(Cc2ccc(OC)cc2)[C@H]2c3cc(C(=O)N(C)C)n(Cc4ccc(S(C)(=O)=O)cc4)c3C[C@H]2CN1C(=O)c1ccccc1	-0.752 (inactive)	1.06	1.85 (inactive)	0.451 (inactive)	0.954 (inactive)	-0.336 (inactive)	4.44	1.04 (inactive)	1.74 (inactive)	-3.36	2.88	0.449	1.13	0.636	1.51	3.14	-0.572 (inactive)	0.484	-1.11	0.0073 (inactive)
CCCCCN1CC=CC23O[C@@H]4/C=C\CCC(C)OC(=O)C4[C@H]2C(=O)N(C(C)CO)[C@@H]3C1=O (stereo not given in full)	0.585 (inactive)	0.0077	0.901 (inactive)	-0.356 (inactive)	0.847 (inactive)	0.355 (inactive)	-0.0749	0.642 (inactive)	-0.2 (inactive)	1.84	0.342	0.287	0.356	0.508	0.311	0.558	-0.00375 (inactive)	0.724	-0.759	1.02 (inactive)
CNS(=O)(=O)c1ccc(C)cc1	2.78 (inactive)	-0.371	-0.699 (inactive)	-1.07 (inactive)	-0.886 (inactive)	-2.23 (inactive)	0.929	2.36 (inactive)	0.878 (inactive)	0.669	0.753	0.451	1.4	0.269	0.0427	0.384	1 (inactive)	-0.049	0.937	-0.126 (inactive)
[N-]=[N+]=NCc1ccccc1C[C@]1(C(N)=O)COC(c2ccc(OCCCO)cc2)=N1	2.84 (inactive)	0.52	15.3 (active)	1 (inactive)	1.68 (inactive)	-0.185 (inactive)	2.31	-1.48 (inactive)	-0.0652 (inactive)	-1.07	0.446	0.431	1.28	-0.761	0.0881	-0.234	1.16 (inactive)	-0.425	1.07	-1.1 (inactive)
COCCCNC(=O)[C@]1(CCC(=O)OC(C)(C)C)N=C(c2ccc(OCCCO)cc2)O[C@@H]1c1ccccc1CN=[N+]=[N-]	-0.458 (inactive)	1.06	26.3 (active)	7.34 (inactive)	0.785 (inactive)	1.13 (inactive)	-0.0406	-0.974 (inactive)	0.289 (inactive)	-0.307	-0.651	-0.579	-0.421	-0.658	0.338	-0.255	-0.2 (inactive)	-0.315	-0.272	0.743 (inactive)
